Data taken from PubChem BioAssay (NCI).
The panel holds about 79,000 compounds, 15% with a hit somewhere; the sample as a whole holds those more often. Cut-off read from the data, not from the text of the source: active = growth inhibition above about 70%; inactive = the rest.

Assays:
[1] = NCI Yeast Anticancer Drug Screen. Data for the rad50 strain (AID 155);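 note: 0% = growth of vehicle-only cultures of the same strain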; details: S. cerevisiae rad50 strain growth inhibition; at 50.0 µM; hits give high values
Outline: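 Growth of the mutant yeast was measured after compound exposure and referenced to vehicle-treated cultures.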

[2] = NCI Yeast Anticancer Drug Screen. Data for the mec2-1 strain (AID 157); details: S. cerevisiae mec2-1 strain, at 50.0 µM, hits give high values
Outline: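 Using mec2-1 yeast: add compound, measure growth, express inhibition versus vehicle-treated cultures.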

[3] = NCI Yeast Anticancer Drug Screen. Data for the sgs1 mgt1 strain (AID 161);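 note: 0% = growth of cultures given vehicle only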; details: S. cerevisiae sgs1 mgt1 strain, at 50.0 µM, hits give high values
Outline: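 Growth of a repair-deficient yeast mutant was monitored after compound treatment and expressed as inhibition relative to vehicle-treated cultures.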

[4] = NCI Yeast Anticancer Drug Screen. Data for the cln2 rad14 strain (AID 165);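 note: 0% = growth equal to vehicle treated cultures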; details: S. cerevisiae cln2 rad14 strain, at 50.0 µM, hits give high values
Outline: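 Yeast strain cln2 rad14, bearing defects in cell cycle control and DNA repair, serves as the test system; values reflect growth inhibition compared with vehicle.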

[5] = NCI Yeast Anticancer Drug Screen. Data for the bub3 strain (AID 167); details: S. cerevisiae bub3 mutant strain, at 50.0 µM, hits give high values
Outline: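 Whole-cell yeast assay. The mutant strain was incubated with compounds, and growth inhibition was determined by comparison with vehicle-treated cells.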

[6] = NCI Yeast Anticancer Drug Screen. Data for the mlh1 rad18 strain (AID 175); details: S. cerevisiae mlh1 rad18 strain growth inhibition; at 50.0 µM; hits give high values
Outline: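 Steps: expose repair-defective yeast to compound; measure growth; express inhibition against vehicle-treated controls.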

Measured: growth inhibition

Cc1ccc(N(C)S(=O)(=O)c2ccc([N+](=O)[O-])cc2)cc1
inactive: [1] 8.4% | [2] -2.65% | [3] 29.1% | [4] 21.1% | [5] 42.1% | [6] 26.2%

O=C(N/N=C/c1cccnc1)C(O)C(O)C(O)C(O)CO (stereo unspecified)
inactive: [1] -4.15% | [2] 8.9% | [3] 6.75% | [4] 7.6% | [5] -12.6% | [6] 11.9%

CCCOc1ccc(C(=O)O)cc1
inactive: [1] 10.8% | [2] 7.85% | [3] 6.3% | [4] -2% | [5] -14.8% | [6] 4.15%

C=CCOCC(COC(=O)CCCCCCCCCCCCCCCCC)OCC=C (stereo unspecified)
inactive: [1] -8.85% | [2] -2.85% | [3] -0.25% | [4] 18.9% | [5] -16.8% | [6] 6.5%

CCCC/C(=N/O)c1ccccc1
inactive: [1] 7.4% | [2] 0.7% | [3] -2.65% | [4] -9.1% | [5] -21.6% | [6] -6.95%

O=C(O)CN1C(=O)c2ccccc2C1=O
inactive: [1] -8.75% | [2] -15.7% | [3] -5.5% | [4] -25.7% | [5] -27.6% | [6] -20.3%

CC(=O)c1sc2c(c1OC(=O)c1cccs1)c(=O)n(-c1ccccc1)c(=S)n2-c1ccccc1
inactive: [1] 22.2% | [2] -4.25% | [3] 10.3% | [4] -15.1% | [5] 23.4% | [6] 3.9%

C=C1C(=O)OC2C1C(=O)C/C(C)=C/CCC1(C)OC21 (stereo unspecified)
inactive: [1] 35.6% | [2] 52% | [3] 63.2% | [4] 34% | [5] 66% | [6] 9.95%

CS/C(c1ccccc1)=[N+](\[O-])Cc1ccccc1
inactive: [1] 17.6% | [2] 9% | [3] -7.1% | [4] 8.5% | [5] -0.75% | [6] 3.15%

CC(C)(C)C(=CS(=O)/N=C/c1ccccc1)C(C)(C)C (stereo unspecified)
inactive: [1] -27.4% | [2] -33% | [3] -28.6% | [4] -7% | [5] -37% | [6] -9.85%

COc1ccc(/C=C2\N=C(c3cc(OC)c(OC)c(OC)c3)OC2=O)cc1
inactive: [1] 20.2% | [2] 13.1% | [3] 18.6% | [4] 24.6% | [5] 22.1% | [6] 7.5%

CC(C)(O)c1cccc(I)c1
inactive: [1] 7.7% | [2] -58.9% | [3] -21.1% | [4] -144% | [5] -39.8% | [6] 1.55%

CCC(c1ccc(N(CC)CC)cc1[N+](=O)[O-])c1ccc(N(CC)CC)cc1[N+](=O)[O-]
inactive: [1] 29% | [2] 26.4% | [3] 44.5% | [4] 36.5% | [5] 28.9% | [6] 20.1%

CC(=O)Nc1ccc(C2C(C(=O)Nc3ccccc3)=C(C)NC(C)=C2C(=O)Nc2ccccc2)cc1
inactive: [1] 17.1% | [2] -2.6% | [3] 12.7% | [4] 11.2% | [5] 32.5% | [6] -2.2%

COc1ccc2nc(NC(=O)C(=O)C(C#N)c3ccc(Cl)c(Cl)c3)sc2c1 (stereo unspecified)
inactive: [1] 36.2% | [2] 5.4% | [3] 19.1% | [4] 33.9% | [5] -2.2% | [6] 36.4%

CCc1c(-c2ccccc2)[nH]c(=S)c(C#N)c1C
inactive: [1] -8.7% | [2] -1.5% | [3] 26.6% | [4] 2.7% | [5] -1.1% | [6] -3.9%

COc1ccc(/C=C2\N=C(c3ccc(N)cc3)OC2=O)cc1OC
inactive: [1] 10.1% | [2] -0.05% | [3] 13.2% | [4] 20.1% | [5] 10.3% | [6] 19.9%

COc1ccc(C(O)(c2ccccc2C)c2ccccc2OC)cc1 (stereo unspecified)
inactive: [1] 16.1% | [2] -2.4% | [3] 4.2% | [4] -10.8% | [5] 20.7% | [6] 27.9%

CCCCCCCCCCCCCCCCOc1ccc(S(=O)(=O)NC(C)(C)C)cc1[N+](=O)[O-]
inactive: [1] 8.7% | [2] -17.4% | [3] 7.85% | [4] -1.6% | [5] 20.6% | [6] 18.9%

O=C1CCCN(Cc2ccccc2)C1
inactive: [1] -4.2% | [2] -25.2% | [3] 0.35% | [4] 1.2% | [5] -0.4% | [6] 9.45%

O=C1/C(=C2\CCc3ccccc32)Cc2ccccc21
inactive: [1] 14.1% | [2] 5.65% | [3] -4.2% | [4] -1.7% | [5] 34.6% | [6] 8.15%
